Screen size: about 39,000 compounds; about 3,300 (8.5%) were called active. Many of the other results were omitted from the sample, so actives are more common in it than they were.

The assay relates to HepG2. As to the kind of experiment: cytotoxicity call (relative viability < 0.9). The conditions noted are these: 10 µM.
With `O=C(C[C@@H]1CC[C@@H]2[C@H](COC[C@@H](O)CN2S(=O)(=O)c2ccccc2)O1)NCCN1CCCC1`, the cytotoxicity call is “inactive”.

With `C[C@@H]1CN([C@H](C)CO)C(=O)c2cccc(NC(=O)c3nc4ccccc4s3)c2O[C@@H]1CN(C)S(=O)(=O)c1cn(C)cn1`, the cytotoxicity call is “inactive”.

For the compound `Nc1ccn(C[C@@H](CO)OCP(=O)(O)O)c(=O)n1`, the cytotoxicity call was “inactive”.

Regarding `C[C@H](CO)N1C[C@H](C)[C@H](CN(C)C(=O)Nc2ccc(C(F)(F)F)cc2)Oc2c(NC(=O)c3ccc(-c4nccs4)cc3)cccc2C1=O`, the cytotoxicity call is “inactive”.

Consider `Cc1cc(C)c(NC(=O)[C@@H](N)Cc2ccccc2)c(Cl)c1`, for which the cytotoxicity call is “active”.

Regarding `CC(C)NC(=O)N(C)C[C@H]1OCCCC[C@H](C)Oc2ccc(NC(=O)Nc3ccc(C(F)(F)F)cc3)cc2C(=O)N([C@@H](C)CO)C[C@H]1C`, the cytotoxicity call is “inactive”.

Turning to `C[C@@H]1CN([C@H](C)CO)C(=O)c2cc(C#Cc3cccc(F)c3)cnc2O[C@@H]1CN(C)C(=O)C1CCOCC1`, the cytotoxicity call was “inactive”.

On to `C[C@@H]1CN([C@H](C)CO)C(=O)c2cc(NS(C)(=O)=O)ccc2O[C@H]1CN(C)C(=O)Nc1ccc2c(c1)OCO2`, for which the cytotoxicity call is “inactive”.

For `CNC(=O)[C@H]1Cc2ccccc2N1C(=O)COC`, the cytotoxicity call was “inactive”.

`C[C@@H]1CCCCO[C@H](CN(C)S(=O)(=O)c2ccc(Cl)cc2)[C@@H](C)CN([C@H](C)CO)C(=O)c2cc(NS(=O)(=O)c3cccs3)ccc2O1`: the cytotoxicity call was “inactive”.

In the case of `C[C@H](CO)N1C[C@H](C)[C@@H](CN(C)C(=O)CCC(F)(F)F)OCc2ccccc2-c2c(n(C)c3ccccc23)C1=O`, the cytotoxicity call was “inactive”.

For `C=CC1=C(C(=O)O)N2C(=O)C(NC(=O)C(=NOCC(=O)O)c3csc(N)n3)C2SC1` (stereo not drawn), the cytotoxicity call is “active”.

In the case of `C[C@@H]1CN([C@@H](C)CO)C(=O)CCCn2nncc2CO[C@@H]1CN(C)C(=O)Nc1ccc(N2CCCCC2)cc1`, the cytotoxicity call is “inactive”.

`CN(C)CC[C@H](CSc1ccccc1)Nc1ccc(S(=O)(=O)NC(=O)c2ccc(N3CCN(Cc4ccccc4-c4ccc(Cl)cc4)CC3)cc2)cc1[N+](=O)[O-]`: the cytotoxicity call was “inactive”.

`C[C@@H]1CCCCO[C@H](CN(C)S(=O)(=O)c2cccs2)[C@@H](C)CN([C@H](C)CO)C(=O)c2cc(NC(=O)Nc3cccc4ccccc34)ccc2O1`: the cytotoxicity call is “inactive”.

For `C=CCN1C(=O)[C@@H]2[C@@H](C1=O)[C@@H]1C=C[C@@H]2C1`, the cytotoxicity call is “inactive”.

These data come from the antibiotic and cytotoxicity screens of Wong et al. (2023).
